This is a sample that favours compounds with a hit; in the whole collection about 7.3% have one here.
Luc counter – Counterscreen for Luciferase (Kinase-Glo TM) Inhibition. Luciferin 4-monooxygenase (Photuris pensylvanica), Q27757. Kinase-Glo luciferase, ATP luminescence, 8 min. Potency, µM (highest dose often 38.3 µM), usual class: inhibitors. 200,000 tested, 0.28% active; further: nearly all actives have a fitted effect of over 60% in size
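Recombinant Kinase-Glo luciferase, 10 uM ATP (linear range), luciferin; imidazole pH 7.2 / KCl / MgCl2 / Tween / BSA buffer; 8 min RT; luminescence.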
SMN2 splice enh – qHTS Assay for Enhancers of SMN2 Splice Variant Expression | HEK293 SMN2-luciferase splicing reporter, luminescence, 30-36 h | Potency, µM (doses to about 46.1 µM), usual class: activators | 210,000 tested, 2.8% active | AID 1458, 2008; further: nearly all actives have a fitted effect of over 55% in size
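HEK293 cells carry an SMN2 minigene-luciferase reporter in which exon 7 inclusion puts luciferase in frame. Cells were seeded at 2000 cells/well, attached for 10-12 hours, then exposed to compounds for 30-36 hours at 37C before ONE-Glo luminescence.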
ELG1 genotox – qHTS screen for small molecules that induce genotoxicity in human embryonic kidney (HEK293T) cells expressing luciferase-tagged ELG1 | 330,000 tested, 1.3% active | AID 504466, 2011 | HEK293T ELG1-luciferase reporter, luminescence, 16 h | Potency, µM (top dose mostly 46 µM), hits mostly activators; further: nearly all actives have a fitted effect of over 60% in size
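HEK293T cells expressing luciferase-tagged ELG1 were treated with compound or DMSO for 16 hr at 37°C. Luciferase activity was then read after 30 min with ONE-Glo at room temperature; rising signal flags genetic stress.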
NPC1 prom act – qHTS Assay for NPC1 Promoter Activators; AID 485313, 2010; Potency, µM (doses to about 9.22 µM), usual class: activators; 320,000 tested, 2.4% active; Huh7 NPC1 promoter luciferase reporter, 24 h; further: nearly all actives have a fitted effect of over 60% in size
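In 1536-well qHTS, Huh7 cells harboring an NPC1 promoter–luciferase construct received compound for 24 h; activation was quantified by luminescence following luciferase reagent addition.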
Rab9 promoter act – qHTS Assay for Rab9 Promoter Activators | 320,000 tested, 2.8% active | Huh7 Rab9 promoter-luciferase reporter, luminescence, 24 h | Potency, µM (titrated, usually from 9.22 µM), usual class: activators; further: nearly all actives have a fitted effect of over 60% in size
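Cell-based reporter: Huh7 stable for Rab9 promoter-driven luciferase, plated in reduced-serum medium with 10% FBS at 1500 cells/well, compound-treated 24 h at 37 °C, luminescence read after 10 min reagent.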
FLuc counter – qHTS profiling assay for firefly luciferase inhibitor/activator using purifed enzyme and Km concentrations of substrates (counterscreen for miR-21 project); Luciferin 4-monooxygenase (Photinus pyralis), P08659; purified FLuc, Km substrates, luminescence inhibition; Potency, µM (highest dose often 57.5 µM), hits mostly inhibitors; 360,000 tested, 6.9% active; further: nearly all actives have a fitted effect of over 55% in size
Target sequence (P08659 whole entry, looked up): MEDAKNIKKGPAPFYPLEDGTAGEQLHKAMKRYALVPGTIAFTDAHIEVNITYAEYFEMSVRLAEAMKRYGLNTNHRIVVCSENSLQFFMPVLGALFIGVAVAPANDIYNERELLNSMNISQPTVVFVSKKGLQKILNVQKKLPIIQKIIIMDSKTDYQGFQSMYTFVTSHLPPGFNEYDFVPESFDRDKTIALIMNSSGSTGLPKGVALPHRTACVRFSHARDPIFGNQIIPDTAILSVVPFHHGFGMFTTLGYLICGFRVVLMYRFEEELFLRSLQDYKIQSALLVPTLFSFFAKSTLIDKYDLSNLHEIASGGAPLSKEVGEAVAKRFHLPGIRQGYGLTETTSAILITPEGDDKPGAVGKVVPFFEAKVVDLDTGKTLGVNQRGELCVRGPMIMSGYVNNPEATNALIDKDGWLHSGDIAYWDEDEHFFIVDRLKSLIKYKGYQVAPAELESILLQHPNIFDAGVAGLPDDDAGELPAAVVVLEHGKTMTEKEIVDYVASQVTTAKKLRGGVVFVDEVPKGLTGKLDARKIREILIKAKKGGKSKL
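Purified P. pyralis luciferase, 10 nM final, with Km-level 10 uM D-luciferin and 10 uM ATP in 50 mM Tris acetate pH 7.5, 10 mM Mg acetate, 0.01% Tween-20, 0.05% BSA; 6-point qHTS titration about 60 µM downward; luminescence read.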
A number is an active result; . = inactive; ? = inconclusive; / = no result shown; [ ] = dose if it differs, or a comment. The call rests on the fitted dose curve; in most records, active means well fitted curve in the direction sought with a large enough effect; inconclusive means small, poorly fitted or top-dose-only effect, or another doubt; inactive means no such curve, though single readings can be large; an effect the other way counts as inactive or inconclusive.

SMILES | Luc counter | SMN2 splice enh | ELG1 genotox | NPC1 prom act | Rab9 promoter act | FLuc counter
O=C1C2C(C(=O)N1c1ccc3c(c1)OCO3)C1C=CC2C12CC2 (configuration not stated) | . | . | . | . | . | 16.9µM
COC(=O)c1cc2c(cc1NC(=O)c1cnn(-c3ccccc3)c1-n1cccc1)OCO2 | / | . | / | / | / | .
O=C(Nc1ncccn1)C1CCCCC1 | . | / | . | . | . | .
COC(=O)Cc1ccc(NC(=O)c2cccs2)cc1 | . | 11µM | . | ? | 2.8µM | 21µM
NS(=O)(=O)c1ccc2nc(NC(=O)c3ccc(Br)o3)sc2c1 | . | 18µM | ? | ? | ? | 9.5µM
COc1ccc(/C=N/NC(=O)CSc2ccccc2)cc1OC | . | . | . | . | . | 12µM
COc1ccc(Nc2nc3ccccc3nc2NS(=O)(=O)c2ccc(Cl)cc2)cc1OC | / | . | / | / | / | 6.7µM
COC(=O)c1cc(-c2ccccc2)n[nH]1 | . | . | . | . | . | .
Cc1cc(Nc2ccccc2)n(-c2ccc(C(=O)O)cc2)n1 | . | . | . | . | . | .
Cc1cccc(-c2noc(-c3ccccc3OCC(=O)Nc3ccccc3[N+](=O)[O-])n2)c1 | / | / | / | / | / | .
CCC(Oc1ccc(F)cc1)C(=O)Nc1c(C(=O)c2ccc(C)cc2)oc2ccccc12 (configuration not stated) | / | . | / | / | / | .
Cc1cc2c(cc1NC(=O)c1ccccc1Cl)n(C)c(=O)c(=O)n2C | / | / | / | / | / | .
COCCOC(=O)c1[nH]c2c(c1C)C(=O)CC(c1ccccc1)C2 (configuration not stated) | . | . | . | . | . | .
COc1ccc(C2C=C(c3ccccc3)Nc3nc(NC(=O)/C=C/c4ccc(F)cc4)nn32)cc1 (configuration not stated) | / | / | / | / | / | .
N/C(=N\OC(=O)c1cccc(Cn2cc(C(F)(F)F)ccc2=O)c1)c1ccccc1 | / | / | . | . | . | ?
Cn1ccs/c1=N\C(=O)Nc1ccccc1 | / | / | ? | 2.5µM | 3.2µM | 11µM
CN(C)S(=O)(=O)c1nc(Cl)c2[nH]cnc2n1 | .[7.66 µM] | .[9.22 µM] | / | / | / | /
Cc1ccc(C(=O)CSc2ncnc3ccccc23)o1 | . | . | . | 3.98µM | 3.98µM | 13.5µM
CNc1sc(C(=O)c2cccs2)c(N)c1-c1nc2ccccc2s1 | . | 5µM | ? | 4µM | 2.8µM | 2.7µM
O=C(COC(=O)c1ccc(O)cc1)c1ccc2c(c1)OCCO2 | / | / | 5.2µM | 3.5µM | 4µM | 1.2µM
Cc1ccc2c(C)c(C(=O)Nc3cccnc3)oc2c1 | . | . | ? | . | ? | 6.7µM
CCCCCCCCCCCCCCCC(=O)N[C@@H](COP(=O)(O)O)C(=O)O | . | . | / | / | / | /
N/C(=N\OC(=O)Nc1ccc(Cl)cc1)c1ncc(C(F)(F)F)cc1Cl | . | . | ? | . | . | ?
O=C(NN1C(=O)/C(=C/C=C/c2ccccc2)SC1=S)c1ccncc1 | . | . | . | . | . | 13µM
Cc1ccc(C(=O)Nc2cc(-c3nc4cc(Cl)ccc4o3)ccc2C)c(C)c1 | / | . | / | / | / | .
SMILES | Luc counter | SMN2 splice enh | ELG1 genotox | NPC1 prom act | Rab9 promoter act | FLuc counter
COc1cc(OC)c(NC(=O)C(C)n2c(=O)cc(-c3ccccc3)c3c(C)nn(C)c32)cc1Cl (configuration not stated) | / | / | / | / | / | .
CCc1cc(C(=O)COc2ccc(F)cc2)c(O)cc1O | / | / | . | . | . | ?
COC(=O)c1cccc(NC(=O)/C=C/c2ccc3c(c2)OCO3)c1 | . | . | . | 2.82µM | 2.51µM | 1.35µM
COc1ccccc1NC(=O)c1ccc(-c2nc(COc3ccc(C)cc3)c(C)o2)cc1 | / | / | / | / | / | .
CCn1cc(Cl)c(C(=O)Nc2ccc(OC)c(OC)c2)n1 | . | . | . | . | ? | 15µM
CC(c1nccs1)N(C)C(=O)CCc1nnc(-c2ccc(-c3ccccc3)cc2)o1 (configuration not stated) | / | / | . | . | . | 12µM
Cc1cccc(Nc2nc(-c3sc(C)nc3C)cs2)c1 | / | / | ? | ? | ? | 19µM
Cc1cccc(C(=O)Oc2ccc(/C=N/NC(=O)c3ccccc3O)cc2)c1 | . | .[1.84 µM] | . | . | . | 13µM
S=C(N/N=C/c1ccccc1)N1CCOCC1 | . | . | . | . | . | 24µM
Cn1cc(SCC(=O)Nc2nccs2)c2ccccc21 | . | 11µM | 21µM | ? | ? | 12µM
CCOc1ccc(C(=O)c2cn(CC(=O)Nc3ccc4c(c3)OCCO4)c3ccc(F)cc3c2=O)cc1 | / | . | / | / | / | .
O=[N+]([O-])c1ccccc1/C=N/OCc1ccccc1 | / | / | ? | 3.98µM | ? | 10.7µM
COc1cc(C(=O)Nc2cccc(-c3nc4ncccc4o3)c2C)cc(OC)c1OC | . | . | . | . | . | .
O=C(COc1ccc(Br)cc1Br)NNC(=O)c1cccs1 | / | / | . | . | ? | 1.9µM
Cc1ccccc1Nc1c(-c2ccc(N3CCOCC3)cc2)nc2ncccn12 | . | . | . | . | . | 11µM
Cc1ccc(CN2C(=O)C(=O)c3cc(Br)cc(C)c32)cc1 | / | . | / | / | / | ?
Cc1cccc(NC(=S)N2CCCCC2c2cccnc2)c1C (configuration not stated) | / | / | . | . | . | .
CCOC(=O)c1cccc(NC(=O)c2cnc3ccccc3n2)c1 | / | / | . | ? | 2µM | 17µM
O=C(NCCN1CCOCC1)c1cc(-c2ccccc2)on1 | . | . | 18.4µM | . | . | .
Cn1cc(S(=O)(=O)N2CCc3ccccc32)cc1C(=O)Nc1ccc(C(F)(F)F)cc1 | / | / | / | / | / | .
CCOc1ccc(-n2c(SCC(=O)N3CCc4ccccc43)nc3c([nH]c4ccccc43)c2=O)cc1 | / | / | / | / | / | .
C/C(=N\Nc1nncc2ccccc12)c1ccc(OCC(=O)N(C)C)cc1 | / | / | . | . | ? | 12µM
O=C(CSc1nc2ccccc2[nH]1)Nc1ccccc1F | . | . | . | . | . | .
CCCOc1ccc(Oc2nc(NC)nc(N3CCOCC3)n2)nn1 | / | . | / | / | / | .
Cc1csc(NC(=O)c2ccc(C)c([N+](=O)[O-])c2)n1 | . | 3.55µM | ? | 2µM | 1.12µM | 1.07µM
CCOc1ccc(N2C(=O)c3ccccc3C2O)cc1 (configuration not stated) | . | 13µM | 9.2µM | 3.2µM | ? | 12µM
COc1ccc(/C(N)=N/OC(=O)c2cc(-c3ccccc3)nc3ccccc23)cc1 | . | . | . | . | . | ?
CCOC(=O)N1CCc2c(sc3c2c(=O)n(Cc2ccccc2)c(=O)n3Cc2ccccc2Cl)C1 | / | . | / | / | / | .
CCOC(=O)c1c(C)[nH]c(N=Nc2ccccc2Cl)c1C | / | / | ? | ? | ? | 12µM
COc1cc(C2Nc3ccccc3C(=O)N2c2ccccc2)ccc1O (configuration not stated) | . | . | ? | . | . | .
